This is an account of results in PubChem BioAssay (NCATS).

The structures appear in SMILES notation. Results filed as inconclusive are left out. Where a call stands in place of a potency, no number is given. Calls of active or inactive are those of the source. Calls follow the shape of the dose curve; as a rule, active = well fitted cell-killing curve with a large enough effect; inconclusive = small, poorly fitted or top-dose-only effect, or effect the other way; inactive = no such curve, though single readings can be large or run the other way.
Potency is read from the fitted curve at half-maximal effect.

One test can be described thus: Quantitative High-Throughput drug screen in 47 multiple myeloma cell lines against the NCATS MIPE library collection: H1112_PLB cell viability assay (AID 1918967; also: nearly all actives have a fitted effect of over 30% in size). As to conditions: H1112 myeloma cells viability, ATP luminescence, 48 h; series mostly up to 45.8 µM. The essentials:
(§1)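 Inhibition of cell viability is measured here. Each line was plated at 500 cells per well, treated with MIPE 4.0 drugs, kept 48 hours at 37C, then assayed for ATP content by CellTiter-Glo luminescence.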
Regarding `C[C@]12CC[C@@H]3c4ccc(O)cc4C[C@@H](CCCCCCCCCS(=O)CCCC(F)(F)C(F)(F)F)[C@H]3[C@H]1CC[C@H]2O` (stereo partly specified), the Potency entry is “inactive”. As for `C[C@H](NC(=O)C(=O)Nc1ccccc1C(C)(C)C)C(=O)N[C@@H](CC(=O)O)C(=O)COc1c(F)c(F)cc(F)c1F`, the Potency result is “inactive”.

`O=C(NC1CCOCC1)c1ccc(-c2cc(-c3cn[nH]c3-c3ccccn3)ccn2)cc1`: the Potency entry is “inactive”. Still for that read-out and setting: the entry for `Cc1ccn(-c2ccc(-c3ncco3)cc2)c(=O)c1-c1ccc2nc(N)ncc2c1` is “inactive”. As to `O=C(Nc1c(Cl)cncc1Cl)c1ccc(OC(F)F)c(OCC2CC2)c1`, the Potency entry is “inactive”. On the same count and under the same terms, the value for `COc1ccc(C2CC(c3ccccc3)=NN2c2ccc(S(N)(=O)=O)cc2)cc1` (stereo unspecified) was 14.8 µM (active); that for `CCc1ccc(C=C2SC(=S)NC2=O)cc1` was “inactive”; that for `CC1(C)S[C@H]2[C@H](NC(=O)[C@@H](N)c3ccc(O)cc3)C(=O)N2[C@@H]1C(=O)O` was “inactive”. Take `CC(=NNC(=S)N1CCC1)c1ccccn1`: the Potency entry was “inactive”. For the compound `CN1CCN(CCOc2cc(OC3CCOCC3)c3c(Nc4c(Cl)ccc5c4OCO5)ncnc3c2)CC1`, the Potency is 23.5 µM (active).

With `O=C(OCC#CCSc1nnc(-c2cccc3ccccc23)o1)c1cc2ccccc2s1`, the Potency result was “inactive”. Consider `CCNc1cc(NC2CCC(O)CC2)nc(Nc2ccc3c(ccn3Cc3ccccc3)c2)n1` (stereo unspecified), for which the Potency was 18.7 µM (active). `CC=CC(=O)N(CC)c1ccccc1C`: the Potency result was “inactive”.

A short description of the next test: Quantitative High-Throughput drug screen in 47 multiple myeloma cell lines against the NCATS MIPE library collection: Karpas25_ECACC cell viability assay (AID 1918968; also: nearly all actives have a fitted effect of over 35% in size). As to conditions: Karpas25 myeloma viability, CellTiter-Glo ATP, 48 h; series mostly up to 45.8 µM. The essentials:
as §1
In general terms: In ATP-based viability assays light output follows the ATP content of the culture.
As to `COC[C@@H](c1ccc(C(F)(F)F)cc1)N1CCN(C2(C)CCN(C(=O)c3c(C)ncnc3C)CC2)C[C@H]1C`, the Potency was 8.33 µM (active). In the case of `O=C(Nc1cc(Cl)cc2c1[nH]c1cnccc12)c1cccnc1`, the Potency is 5.9 µM (active). Turning to `Cc1cnc(C(=O)O)c[n+]1[O-]`, the Potency result is “inactive”. Turning to `CC(=Cc1ccccc1)C=C1SC(=S)N(CC(=O)O)C1=O`, the Potency entry is “inactive”. For `Nc1ncnc2c1ncn2[C@@H]1O[C@H](CO)C[C@@H]1O`, the Potency entry was “inactive”. Regarding `Cc1c(NC(=O)c2ccc(C(C)(C)C)cc2)cccc1-c1cn(C)c(=O)c(Nc2ccc(C(=O)N3CCOCC3)cc2)n1`, the Potency was 16.6 µM (active). With `O=c1c(-c2ccc(O)cc2)coc2cc(O)ccc12`, the Potency entry was “inactive”. The same measure, in the same setting: the figure for `CC(=O)O[C@]1(C(C)=O)CC[C@@H]2[C@@H]3C[C@H](C)C4=CC(=O)CC[C@]4(C)[C@H]3CC[C@@]21C` is 18.7 µM (active); for `O=C(NCc1ccncc1)C12C[C@H]3C[C@@H](C1)CC(c1ccc(Cl)cc1)(C3)C2` it is 20.9 µM (active); for `COc1ccc(-c2nc(N3CCOCC3)c3sc(CN(C)c4ncc(C(=O)NO)cn4)cc3n2)cn1` it is “inactive”. Take `Nc1ncnc2c1ncn2[C@@H]1O[C@@H](CO)[C@H](O)[C@H]1O`: the Potency entry is “inactive”. Take `CNC1CCC(N(Cc2cccc(-c3ccncc3)c2)C(=O)c2sc3c(F)ccc(F)c3c2Cl)CC1` (stereo unspecified): the Potency was 11.8 µM (active). On to `Oc1ccc(C2=Cc3ccc(O)cc3OC2)cc1`, for which the Potency was 1.48 µM (active).

Regarding `NC1=N[C@@]2(c3cc(NC(=O)c4ccc(F)cn4)ccc3F)COC[C@@H]2CS1`, the Potency was 14.8 µM (active). For `CC[C@H]1OC(=O)[C@H](C)C(=O)[C@H](C)[C@@H](O[C@H]2O[C@H](C)C[C@H](N(C)C)[C@@H]2O)[C@](C)(OC)C[C@@H](C)C(=O)[C@H](C)[C@H]2N(CCCCn3cnc(-c4cccnc4)c3)C(=O)O[C@]12C`, the Potency entry was “inactive”. With `CCOC(=O)O[C@]1(C(=O)OCCl)CC[C@@H]2[C@H]3CCC4=CC(=O)C=C[C@]4(C)[C@@H]3[C@@H](O)C[C@@]21C`, the Potency was 0.526 µM (active). For `C[C@]12CC[C@@H]3c4ccc(O)cc4C[C@@H](CCCCCCCCCS(=O)CCCC(F)(F)C(F)(F)F)[C@H]3[C@H]1CC[C@H]2O` (stereo partly specified), the Potency entry was “inactive”. `C[C@H](NC(=O)C(=O)Nc1ccccc1C(C)(C)C)C(=O)N[C@@H](CC(=O)O)C(=O)COc1c(F)c(F)cc(F)c1F`: the Potency was 20.9 µM (active). Take `Cc1cc(OCCCc2c(C(=O)O)n(Cc3cccnc3)c3c(-c4c(COc5ccc(N6CCN([S+](C)(=O)[O-])CC6)cc5)nn(C)c4C)cccc23)cc(C)c1Cl`: the Potency was 20.9 µM (active). In the case of `O=C(Nc1cccc(Br)c1)c1cccc(S(=O)(=O)N2CCCCCC2)c1`, the Potency is 18.7 µM (active). `Cc1ccn(-c2ccc(-c3ncco3)cc2)c(=O)c1-c1ccc2nc(N)ncc2c1`: the Potency was 9.35 µM (active).

Regarding `COc1cccc2c1CCCC2CCCN1CCN(C2CCCCC2)CC1` (stereo unspecified), the Potency was 18.7 µM (active). As for `COc1ccc(C2CC(c3ccccc3)=NN2c2ccc(S(N)(=O)=O)cc2)cc1` (stereo unspecified), the Potency was 16.6 µM (active).
